Experimental data published in PubChem BioAssay AID743445 (Broad Institute, 2014).
About 1,700 (0.55%) of roughly 310,000 compounds were called active. This is one part of a sample in which actives are shown more often than they occur. Unmarked numbers belong to inactive results. No stated cut-off is given here; in the data, active means inhibition above about 50%; inactive means the rest.

biological target: Histone-lysine N-methyltransferase NSD2 (Homo sapiens) (UniProt O96028); assay: NSD2 histone methyltransferase inhibitors, primary screen, biochemical, AlphaScreen, single concentration, set 2 (AID 743445); settings: NSD2 peptide methylation, 120 min, at 12.5 µM, active compounds read high
Sequence (O96028 whole entry, looked up): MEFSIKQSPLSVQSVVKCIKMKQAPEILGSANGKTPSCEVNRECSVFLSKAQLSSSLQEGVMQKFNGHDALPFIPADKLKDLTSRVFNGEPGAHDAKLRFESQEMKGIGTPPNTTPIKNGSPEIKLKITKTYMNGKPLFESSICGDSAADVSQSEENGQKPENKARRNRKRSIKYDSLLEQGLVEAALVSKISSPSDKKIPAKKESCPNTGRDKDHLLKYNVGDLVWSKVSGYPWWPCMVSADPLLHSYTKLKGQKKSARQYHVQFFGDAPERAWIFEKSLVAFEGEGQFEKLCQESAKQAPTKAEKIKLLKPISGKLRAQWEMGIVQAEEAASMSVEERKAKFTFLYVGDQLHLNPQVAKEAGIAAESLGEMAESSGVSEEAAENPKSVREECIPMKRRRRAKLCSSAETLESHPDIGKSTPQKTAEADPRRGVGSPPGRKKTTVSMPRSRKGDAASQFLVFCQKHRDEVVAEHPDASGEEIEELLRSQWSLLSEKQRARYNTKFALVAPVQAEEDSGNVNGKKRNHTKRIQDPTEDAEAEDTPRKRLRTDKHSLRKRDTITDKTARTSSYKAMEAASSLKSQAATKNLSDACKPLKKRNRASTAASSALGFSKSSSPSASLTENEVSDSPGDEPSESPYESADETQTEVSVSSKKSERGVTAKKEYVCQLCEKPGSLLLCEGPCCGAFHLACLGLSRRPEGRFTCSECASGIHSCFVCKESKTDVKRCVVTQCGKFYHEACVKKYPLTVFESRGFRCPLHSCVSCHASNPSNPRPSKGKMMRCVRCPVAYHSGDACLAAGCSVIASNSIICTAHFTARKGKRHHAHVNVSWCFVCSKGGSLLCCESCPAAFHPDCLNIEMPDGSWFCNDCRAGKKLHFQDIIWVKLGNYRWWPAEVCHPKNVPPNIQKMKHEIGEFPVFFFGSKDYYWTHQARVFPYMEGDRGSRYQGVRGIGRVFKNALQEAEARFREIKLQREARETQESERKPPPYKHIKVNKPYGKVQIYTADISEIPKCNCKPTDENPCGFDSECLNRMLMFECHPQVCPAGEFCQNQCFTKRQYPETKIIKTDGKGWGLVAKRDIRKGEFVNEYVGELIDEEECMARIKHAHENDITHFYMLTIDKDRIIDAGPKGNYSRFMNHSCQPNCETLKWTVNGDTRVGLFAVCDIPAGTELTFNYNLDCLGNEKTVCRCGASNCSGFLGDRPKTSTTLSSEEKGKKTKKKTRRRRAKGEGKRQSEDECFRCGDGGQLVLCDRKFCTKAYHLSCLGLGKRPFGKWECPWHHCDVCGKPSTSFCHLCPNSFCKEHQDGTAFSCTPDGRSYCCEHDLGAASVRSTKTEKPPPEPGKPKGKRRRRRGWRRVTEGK

With CCN1CCCC1Cn1cnc2c([nH]c3cc(OC)ccc32)c1=O (configuration not stated) as the molecule, how does the inhibition read?
Its inhibition is -4.76%.

With CC(C)CSc1nnc(-c2cccnc2)n1Cc1ccccc1 as the molecule, how does the inhibition read?
The inhibition was -2.26%.

Which inhibition does the source give for Nn1c(SCC(=O)N2c3ccccc3Sc3ccccc32)nnc1-c1n[nH]c2c1CCC2 here?
Its inhibition is 14.3%.

How did the inhibition turn out when COc1cc(NC(=O)c2cc(-c3ccc(F)cc3OC(C)C)n[nH]2)cc(OC)c1OC was run?
Its inhibition is -1.66%.

For CCOc1cc2ccccc2cc1C(=O)Nc1ccccn1, which inhibition is on record?
The inhibition was -0.208%.

O=c1[nH]c(CN2CCOCC2)nc2cc(Cl)ccc12 was tested. Which inhibition did it give?
Its inhibition is 108% (active).

How did the inhibition turn out when O=C(NCCCN1CCOCC1)c1cc(-c2cccc(O)c2)on1 was run?
Its inhibition is -0.66%.

Which inhibition does the source give for COC(=O)c1nc(NC(=O)c2ccccc2)n[nH]1 here?
The inhibition was 64.1% (active).

For COc1cc(/C=C/C(=O)n2cnc3ccccc32)cc(OC)c1OC, which inhibition is on record?
Its inhibition is 0.939%.

Cc1ccc(-c2ccc(/C=N/NC(=O)CN3CCOCC3)o2)cc1[N+](=O)[O-] was tested. Which inhibition did it give?
The inhibition was 59.9% (active).

For O=C(N/N=C/c1cccnc1)c1cc2ccccc2cc1O, which inhibition is on record?
The inhibition was 4.16%.

Cc1cc(NS(=O)(=O)c2ccc(NC(=O)CSc3nnc(SCc4ccc(F)cc4)s3)cc2)nc(C)n1 was tested. Which inhibition did it give?
Its inhibition is 1.71%.

How did the inhibition turn out when COc1ccc(S(=O)(=O)NC(C)C)cc1C(=O)NC1CCCCC1 was run?
Its inhibition is 0.027%.

How did the inhibition turn out when Cc1ccc(Nc2ncnc3c2cnn3C)c(C)c1 was run?
The inhibition was -0.415%.

Which inhibition does the source give for Cn1c(=O)c2cc(NC(=O)NCCc3cccs3)ccc2n1Cc1cccc(C(F)(F)F)c1 here?
The inhibition was 0.114%.

How did the inhibition turn out when COc1cccc(CSc2nnc(-c3cccnc3)n2Cc2ccccc2)c1 was run?
The inhibition was 2.07%.

Which inhibition does the source give for CCOC(=O)c1c(C)[nH]c2c1-c1ccccc1C(=O)C2=O here?
The inhibition was 82.9% (active).

How did the inhibition turn out when CC1CCN(CCC(=O)Nc2ccccc2)CC1 was run?
The inhibition was 51.1% (active).

With Cn1ncc2c(Nc3cccc4ccccc34)ncnc21 as the molecule, how does the inhibition read?
Its inhibition is 58.9% (active).

With Nc1nonc1-n1nnc(C(=O)N/N=C/C2CCCCC2)c1-c1ccccc1 as the molecule, how does the inhibition read?
The inhibition was 4.38%.

Which inhibition does the source give for Nn1c(SCC(=O)Nc2ccc(S(N)(=O)=O)cc2)nnc1-c1n[nH]c2c1CCC2 here?
The inhibition was -3.92%.

Which inhibition does the source give for CC(=O)c1ccc(Nc2nc(C(N)c3ccccc3)cs2)cc1 (configuration not stated) here?
Its inhibition is -2.82%.

With O=C(Nc1ccc(Cl)cc1)C1Cc2c(-c3ccc4c(c3)OCO4)ccnc2O1 (configuration not stated) as the molecule, how does the inhibition read?
The inhibition was -1.29%.

CC(=O)NC(=S)NNC(=O)c1ccc(Br)cc1 was tested. Which inhibition did it give?
The inhibition was -3.53%.

Which inhibition does the source give for Cc1ccc(-n2c(SCC(=O)Nc3ccc(S(=O)(=O)Nc4nccs4)cc3)nnc2-c2cccnc2)cc1 here?
Its inhibition is 6.22%.

With COC(=O)c1ccc(CSc2nnc(N)s2)o1 as the molecule, how does the inhibition read?
The inhibition was -2.67%.

With Cc1ccc(S(=O)(=O)N(C)C)cc1NC(=O)COC(=O)/C=C/c1cccs1 as the molecule, how does the inhibition read?
The inhibition was 0.889%.

How did the inhibition turn out when Cc1ccc(C(=O)N(Cc2ccccn2)CC2CCCO2)cc1 (configuration not stated) was run?
The inhibition was -6.08%.

C[C@H]1CCC/C=C/C(=O)c2c(O)cc(O)cc2CC(=O)O1 was tested. Which inhibition did it give?
The inhibition was 5.2%.

Which inhibition does the source give for O=C(CSc1nc2ccccc2s1)NN=Cc1ccc(O)cc1O here?
Its inhibition is 9.45%.

Which inhibition does the source give for CCCCN1CCN(C(=O)c2ccc3c(c2)NC(=O)C(C)(C)O3)CC1 here?
The inhibition was 8.11%.

For CS(=O)(=O)N(CC(=O)NCc1ccco1)c1ccc2c(c1)OCO2, which inhibition is on record?
The inhibition was 65.1% (active).

With COc1cc(C(=O)OCc2ccc([N+](=O)[O-])cc2)cc(OC)c1OC as the molecule, how does the inhibition read?
Its inhibition is -0.924%.

For O=C(NCc1cccs1)C1CCCN(S(=O)(=O)c2ccc([N+](=O)[O-])cc2)C1 (configuration not stated), which inhibition is on record?
The inhibition was -2.05%.

Which inhibition does the source give for COc1ccccc1N(C)S(=O)(=O)c1ccc(C(=O)N2CCC(C(N)=O)CC2)cc1 here?
Its inhibition is -2.68%.

How did the inhibition turn out when O=C(Cc1cccs1)Nc1nnc(C2CC2)s1 was run?
Its inhibition is 3.72%.

How did the inhibition turn out when COC(=O)c1c(-c2cccs2)csc1NC(=O)CSc1ncnc2sc(C)c(C)c12 was run?
The inhibition was -3.04%.

COc1cc(C(=O)Nn2c(CC(C)C)nc3ccccc3c2=O)cc(OC)c1OC was tested. Which inhibition did it give?
Its inhibition is -1.2%.

With O=C(Nc1cccnc1Cl)c1cc(-c2cccc(Cl)c2)on1 as the molecule, how does the inhibition read?
The inhibition was -7.36%.

Which inhibition does the source give for Cc1ccccc1-n1nc(C)c2cc(C(=O)NC3CC3)sc21 here?
The inhibition was 0.032%.

For Cc1ccc(-c2nc(C3CCCN(S(=O)(=O)c4ccc(Br)s4)C3)no2)cc1 (configuration not stated), which inhibition is on record?
The inhibition was -7.73%.

For Cc1ccc(-n2c(COc3ccccc3)nnc2SCC(=O)Nc2ccc3c(c2)OCCO3)cc1, which inhibition is on record?
The inhibition was 5.45%.

How did the inhibition turn out when Cc1ccnc(N2CCCC(C(=O)NC3CC3)C2)n1 (configuration not stated) was run?
Its inhibition is -1.73%.

Cc1nnc(SCC(=O)NCc2cccs2)[nH]c1=O was tested. Which inhibition did it give?
The inhibition was -1.95%.

For COc1ccc(CN(CCN2CCOCC2)C(=O)c2ccc(C)cc2)cc1OC, which inhibition is on record?
Its inhibition is 6.86%.

Which inhibition does the source give for CCOC(=O)c1nnn(-c2nc(OC)nc(N(C)C)n2)c1-c1ccccc1 here?
The inhibition was -2.39%.

How did the inhibition turn out when CCOC(=O)N1CCN(CCC(=O)Nc2ccccc2)CC1 was run?
The inhibition was -3.41%.

Cc1ccccc1NC(=O)Cn1nnc(-c2ccccc2F)n1 was tested. Which inhibition did it give?
The inhibition was -1.41%.

How did the inhibition turn out when COC(=O)c1nc(NC(=O)c2ccc(C(C)(C)C)cc2)n[nH]1 was run?
The inhibition was -1.33%.

Cc1ccc(CC2(C)C(=O)Nc3ccc(OC(F)(F)F)cc32)cc1 (configuration not stated) was tested. Which inhibition did it give?
The inhibition was -1.93%.

How did the inhibition turn out when Cc1ccc(S(=O)(=O)N/N=C(\c2ccccc2)C2CC2)cc1 was run?
Its inhibition is -5.26%.

CCOc1ccc(C(c2c(C)[nH][nH]c2=O)c2c(C)[nH][nH]c2=O)cc1OCC was tested. Which inhibition did it give?
Its inhibition is 10.6%.

CC(=O)c1cc(-c2ccccc2)n(CC(=O)NC2CCCCC2)c1C was tested. Which inhibition did it give?
The inhibition was 71.5% (active).

How did the inhibition turn out when COc1ccc(S(=O)(=O)N2CCCC(C(=O)NCCCn3ccnc3)C2)cc1OC (configuration not stated) was run?
Its inhibition is 57.8% (active).

With O=C(Nc1ccccc1)N1CCN(Cc2nc3ccccc3c(=O)[nH]2)CC1 as the molecule, how does the inhibition read?
Its inhibition is -3.56%.

How did the inhibition turn out when CCCC1CCC2(CCCN2CCOC(=O)NCc2ccccc2)CC1 (configuration not stated) was run?
The inhibition was -1.02%.

Which inhibition does the source give for O=C(NCc1ccco1)c1nc2ncccn2n1 here?
Its inhibition is -4.87%.

How did the inhibition turn out when COc1ccc(OC)c(-c2csc(-c3cccs3)n2)c1 was run?
The inhibition was 126% (active).

How did the inhibition turn out when Cc1ccc(S(=O)(=O)/N=C2\C=C(NS(=O)(=O)c3ccc(C)cc3)C(=O)c3ccccc32)cc1 was run?
Its inhibition is 186% (active).

How did the inhibition turn out when COC(=O)[C@H](Cc1ccccc1)NC(=O)Nc1ccc(S(N)(=O)=O)cc1 was run?
Its inhibition is 59.7% (active).

How did the inhibition turn out when COc1ccc(C(=O)CSc2nnc(-c3cnccn3)n2-c2ccc(C)cc2)cc1 was run?
The inhibition was -4.12%.

With Cc1ccccc1CS(=O)(=O)Cc1ccc(C(=O)Nc2ccc(Cl)cc2)o1 as the molecule, how does the inhibition read?
The inhibition was 1.09%.

Which inhibition does the source give for Cc1nc([N+](=O)[O-])cn1CC(=O)Nc1ccc2c(c1)OCO2 here?
Its inhibition is -1.66%.

For COc1ccc(NC(=O)Cn2nnc(C(=O)NCCc3ccc(OC)c(OC)c3)c2N)cc1, which inhibition is on record?
The inhibition was 159% (active).

With O=C(NCc1ccccc1)[C@@H]1CCCN1C(=O)[C@@H](NS(=O)(=O)c1ccc(F)cc1F)C1CCCCC1 as the molecule, how does the inhibition read?
The inhibition was -1.37%.

COc1ccccc1-c1cc(NC(C)=O)c2ncc(-c3ccc(F)cc3)n2c1 was tested. Which inhibition did it give?
The inhibition was -0.432%.

For CCN(CC)CCOc1ccc2c(c1)C(=NNC(=O)c1ccccn1)c1cc(OCCN(CC)CC)ccc1-2, which inhibition is on record?
The inhibition was 64.6% (active).

How did the inhibition turn out when CCOC(=O)N1CCC(NC(=O)C(NS(=O)(=O)c2ccc3c(c2)CCN3C(=O)CC)C(C)C)CC1 (configuration not stated) was run?
The inhibition was 17.1%.

Which inhibition does the source give for CSc1nccc(-c2ccc(S(=O)(=O)Nc3ccc(C(O)(C(F)(F)F)C(F)(F)F)cc3)s2)n1 here?
The inhibition was 3.98%.

How did the inhibition turn out when CC(=O)Oc1ccc2c(c1)C(=O)c1ccccc1C2=O was run?
Its inhibition is 4.31%.

Which inhibition does the source give for COc1ccc([C@H]2OC(=O)C[C@H]2C(=O)N2CCN(c3ccccc3F)CC2)cc1OC here?
Its inhibition is -1.64%.

For O=C(CSc1nc2sc3c(c2c(=O)n1-c1ccccc1)CCCC3)NN=Cc1ccc(OCc2ccccc2)cc1, which inhibition is on record?
The inhibition was 6.16%.

With COc1ccc(C(=O)N2CCCCC2c2cc(C(=O)Nc3ccc(F)c(Cl)c3)no2)cc1 (configuration not stated) as the molecule, how does the inhibition read?
Its inhibition is -0.843%.

For Cc1cc(C)cc(NC(=O)N2CCC(N(C)CCC(C)C)CC2)c1, which inhibition is on record?
The inhibition was 6.38%.

Which inhibition does the source give for O=C(NCc1ccco1)C1CCCN(S(=O)(=O)c2ccc(Cl)s2)C1 (configuration not stated) here?
The inhibition was 1.68%.

For Cc1cccc(OCCC(=O)Nc2ccccc2C(N)=O)c1, which inhibition is on record?
The inhibition was 93.5% (active).

Which inhibition does the source give for CCOC(=O)C1(Cc2ccccc2)CCN(Cc2cn(C(C)=O)c3ccccc23)CC1 here?
The inhibition was 3.51%.

Which inhibition does the source give for Cc1ccnc(N2CCC(C(=O)NC3CCCCCC3)CC2)n1 here?
Its inhibition is 90.5% (active).

Which inhibition does the source give for O=C(NCc1cccnc1)c1cc(C2CCCN(C(=O)CCCc3ccccc3)C2)on1 (configuration not stated) here?
Its inhibition is -1.28%.

How did the inhibition turn out when CCOc1ccc(CCN2C(=O)c3cccnc3C2=O)cc1OCC was run?
The inhibition was -2.42%.

How did the inhibition turn out when O=C(NCCC1=CCCCC1)C1CCN(S(=O)(=O)c2ccc(Cl)s2)CC1 was run?
Its inhibition is -2.83%.

With COC(=O)CC1CCc2cc(C)cc(C(CC(C)C)NC(=O)[C@H](CC(C)C)NC(=O)OCc3ccccc3)c2O1 (some centres not stated) as the molecule, how does the inhibition read?
Its inhibition is -2.73%.

With COc1ccc(NC(=O)C2Cc3c(-c4ccc(Cl)cc4)ccnc3O2)cc1 (configuration not stated) as the molecule, how does the inhibition read?
Its inhibition is 54.6% (active).

With NC1=CC(=O)C(=O)c2cccnc21 as the molecule, how does the inhibition read?
Its inhibition is 122% (active).

For CC(C)(C)c1ccc(CSc2nnc(-c3cccs3)o2)cc1, which inhibition is on record?
The inhibition was -3.66%.

Which inhibition does the source give for CCOc1ccc(Oc2c(Cl)cnn(-c3ccc(C)cc3)c2=O)cc1 here?
Its inhibition is -2.84%.

With O=C(C1CCN(S(=O)(=O)c2ccccc2)CC1)N1CCN(C2CCCCC2)CC1 as the molecule, how does the inhibition read?
The inhibition was 0.491%.

With CCN(CC)CCn1c2ccc(Cl)cc2c2nc(C)sc21 as the molecule, how does the inhibition read?
The inhibition was 14.7%.

Which inhibition does the source give for CN1CCN(c2ccc(S(=O)(=O)N3CCCCC3)cc2NC(=O)Cc2ccccc2F)CC1 here?
Its inhibition is 1.27%.

Which inhibition does the source give for CCOc1ccccc1Nc1nnc(SCC(=O)Nc2cc(C)on2)s1 here?
Its inhibition is -5.24%.

Which inhibition does the source give for CCOc1ccc2nc(NC(=O)C3CC3)sc2c1 here?
Its inhibition is -0.715%.

How did the inhibition turn out when O=C1C=C(NS(=O)(=O)c2ccccc2)C(=O)c2ccccc21 was run?
Its inhibition is 16.2%.
